From PubChem BioAssay (NCI)
The panel holds about 79,000 compounds, 15% with a hit somewhere; the sample as a whole holds those more often. Activity calls are given as the source filed them. No stated cut-off is given here; in the data, active means growth inhibition above about 70%; inactive means the rest.

Legend:
[1] = NCI Yeast Anticancer Drug Screen. Data for the rad52 strain (AID 147);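 further: 0% = growth of vehicle-treated control cultures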; details: S. cerevisiae rad52 mutant growth inhibition, hits give high values
Procedure, shortened: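 Compounds are applied to a genetically defined yeast strain lacking normal DNA damage repair, and inhibition of growth is expressed relative to cultures given vehicle only.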

[2] = NCI Yeast Anticancer Drug Screen. Data for the wt1 strain (AID 149);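 further: 0% = growth of vehicle-treated wt1 cultures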; details: S. cerevisiae wt1 strain (SPY 50644) growth inhibition, hits give high values
Procedure, shortened: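 Measured: growth of wt1 yeast under compound versus vehicle treatment, reported as inhibition.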

[3] = NCI Yeast Anticancer Drug Screen. Data for the rad50EPP+ strain (AID 151);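 further: 0% = growth of vehicle-treated control cultures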; details: S. cerevisiae rad50 mutant strain, hits give high values
Procedure, shortened: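 Compounds were applied to the rad50EPP+ yeast strain, which bears a defined DNA repair alteration, and growth inhibition was determined relative to vehicle-treated cultures.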

[4] = NCI Yeast Anticancer Drug Screen. Data for the mgt1 strain (AID 153); details: S. cerevisiae mgt1 mutant growth inhibition, hits give high values
Procedure, shortened: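 Strain: mgt1 yeast, one of a set carrying defined DNA damage repair or cell cycle control alterations. Compound-treated growth compared with vehicle.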

[5] = NCI Yeast Anticancer Drug Screen. Data for the mec2-1 strain (AID 157); details: S. cerevisiae mec2-1 strain, hits give high values
Procedure, shortened: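 Strain: mec2-1 (DNA repair/cell cycle alteration). Compound exposure, then growth measured; inhibition expressed relative to vehicle.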

[6] = NCI Yeast Anticancer Drug Screen. Data for the rad14 strain (AID 159);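 further: 0% = growth of vehicle-treated control cultures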; details: S. cerevisiae rad14 strain growth inhibition, hits give high values
Procedure, shortened: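 Here, inhibition of yeast growth was measured after compound exposure, using a strain with a genetic defect in DNA damage repair and vehicle-treated cultures as the reference.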

[7] = NCI Yeast Anticancer Drug Screen. Data for the sgs1 mgt1 strain (AID 161);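 further: 0% = growth of cultures given vehicle only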; details: S. cerevisiae sgs1 mgt1 strain, hits give high values
Procedure, shortened: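 Test agents were incubated with a DNA-repair-mutant yeast strain. Growth was then read and compared against vehicle-treated controls.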

[8] = NCI Yeast Anticancer Drug Screen. Data for the CLN2oe strain (AID 163);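 further: 0% = growth of vehicle-only control cultures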; details: S. cerevisiae CLN2oe strain, hits give high values
Procedure, shortened: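 Growth of a genetically modified yeast strain is measured after compound exposure and compared with cultures given vehicle alone.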

[9] = NCI Yeast Anticancer Drug Screen. Data for the cln2 rad14 strain (AID 165);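 further: 0% = growth equal to vehicle treated cultures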; details: S. cerevisiae cln2 rad14 strain, hits give high values
Procedure, shortened: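 Compounds are applied to the cln2 rad14 yeast strain, and growth is then compared with that of vehicle-treated cultures to give inhibition.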

[10] = NCI Yeast Anticancer Drug Screen. Data for the bub3 strain (AID 167); details: S. cerevisiae bub3 mutant strain, hits give high values
Procedure, shortened: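 Whole-cell yeast assay. The mutant strain was incubated with compounds, and growth inhibition was determined by comparison with vehicle-treated cells.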

[11] = NCI Yeast Anticancer Drug Screen. Data for the mlh1 strain (AID 171);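 further: 0% = growth of vehicle-treated control cultures of the same strain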; details: S. cerevisiae mlh1 strain growth inhibition, hits give high values
Procedure, shortened: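 Growth of the mutant yeast strain after compound exposure, expressed as inhibition relative to vehicle-only controls.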

[12] = NCI Yeast Anticancer Drug Screen. Data for the sgs1 strain (AID 173);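 further: 0% = growth of vehicle-only control cultures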; details: S. cerevisiae sgs1 mutant, hits give high values
Procedure, shortened: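 Growth of a yeast strain bearing a defined genetic alteration is measured after compound treatment. Inhibition is expressed relative to vehicle-only controls.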

[13] = NCI Yeast Anticancer Drug Screen. Data for the mlh1 rad18 strain (AID 175); details: S. cerevisiae mlh1 rad18 strain growth inhibition, hits give high values
Procedure, shortened: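 Read-out is yeast growth inhibition, calculated against vehicle-only controls. The compound was applied to a strain engineered with DNA damage repair alterations.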

[14] = NCI Yeast Anticancer Drug Screen. Data for the rad18 strain (AID 177); details: S. cerevisiae rad18 mutant growth inhibition, hits give high values
Procedure, shortened: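 Growth of the mutant yeast strain after compound exposure, normalised to vehicle-only cultures.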

[15] = NCI Yeast Anticancer Drug Screen. Data for the rad50 strain (AID 155);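 further: 0% = growth of vehicle-only cultures of the same strain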; details: S. cerevisiae rad50 strain growth inhibition, hits give high values
Procedure, shortened: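 Growth of the mutant yeast was measured after compound exposure and referenced to vehicle-treated cultures.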

[16] = NCI Yeast Anticancer Drug Screen. Data for the wt2 strain (AID 169);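 further: 0% = growth of vehicle-treated yeast cultures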; details: S. cerevisiae wt2 strain growth inhibition, hits give high values
Procedure, shortened: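 This strain belongs to a panel of yeast strains with defined genetic alterations in DNA damage repair or cell cycle control. Compounds are applied, and growth inhibition is measured against vehicle-treated cultures.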

[17] = at 5.0 µM (retest, dose inferred, filed as 0.5)
[18] = at 50.0 µM (retest, dose inferred, filed as 5.0)

Measured: growth inhibition

O=C(CSC(=S)N1CCCCC1)Nc1nc2c(s1)CCCC2
active: [1]; at 100.0 µM 79% | [2]; at 100.0 µM 79% | [4]; at 100.0 µM 85% | [5]; at 100.0 µM 79% | [6]; at 100.0 µM 73% | [7]; [18] 87% | [7]; at 50.0 µM 86% | [9]; [18] 70% | [9]; at 50.0 µM 72.2% | [10]; at 33.0 µM 80% | [10]; [18] 92% | [10]; at 50.0 µM 86.5% | [10]; at 100.0 µM 85% | [11]; at 100.0 µM 84% | [12]; at 100.0 µM 92% | [13]; at 50.0 µM 78.6% | [14]; at 100.0 µM 76%
inactive: [1]; at 1.2 µM 1% | [1]; at 3.7 µM 6% | [1]; at 11.0 µM 6% | [1]; at 33.0 µM 41% | [2]; at 1.2 µM -9% | [2]; at 3.7 µM -11% | [2]; at 11.0 µM -13% | [2]; at 33.0 µM 3% | [3]; at 1.2 µM 21% | [3]; at 3.7 µM 31% | [3]; at 11.0 µM 38% | [3]; at 33.0 µM 40% | [3]; at 100.0 µM 41% | [4]; at 1.2 µM -8% | [4]; at 3.7 µM -7% | [4]; at 11.0 µM -16% | [4]; at 33.0 µM 17% | [5]; at 1.2 µM 7% | [5]; at 3.7 µM -9% | [5]; [17] -4% | [5]; at 11.0 µM 1% | [5]; at 33.0 µM 1% | [5]; [18] 45% | [5]; at 50.0 µM 56.6% | [6]; at 1.2 µM -9% | [6]; at 3.7 µM -14% | [6]; at 11.0 µM -6% | [6]; at 33.0 µM 11% | [7]; [17] 17% | [8]; at 1.2 µM 3% | [8]; at 3.7 µM -6% | [8]; at 11.0 µM -14% | [8]; at 33.0 µM 0% | [8]; at 100.0 µM 61% | [9]; [17] 11% | [10]; at 1.2 µM 5% | [10]; at 3.7 µM -8% | [10]; [17] 45% | [10]; at 11.0 µM -4% | [11]; at 1.2 µM 24% | [11]; at 3.7 µM 19% | [11]; at 11.0 µM 14% | [11]; at 33.0 µM 43% | [12]; at 1.2 µM 22% | [12]; at 3.7 µM 20% | [12]; at 11.0 µM 15% | [12]; at 33.0 µM 52% | [13]; [17] 16% | [13]; [18] 53% | [14]; at 1.2 µM 27% | [14]; at 3.7 µM 19% | [14]; at 11.0 µM 25% | [14]; at 33.0 µM 23%

O=C(NO)Nc1cc(Cl)cc(Cl)c1
active: [1]; at 11.0 µM 99% | [1]; at 33.0 µM 99% | [1]; at 100.0 µM 97% | [2]; at 11.0 µM 80% | [2]; at 33.0 µM 99% | [2]; at 100.0 µM 98% | [3]; at 33.0 µM 88% | [3]; at 100.0 µM 86% | [4]; at 11.0 µM 100% | [4]; at 33.0 µM 99% | [4]; at 100.0 µM 98% | [15]; at 11.0 µM 99% | [15]; at 33.0 µM 99% | [15]; [18] 99% | [15]; at 50.0 µM 99.3% | [15]; at 100.0 µM 96% | [5]; at 11.0 µM 99% | [5]; at 33.0 µM 99% | [5]; [18] 99% | [5]; at 50.0 µM 99.2% | [5]; at 100.0 µM 98% | [7]; [18] 99% | [7]; at 50.0 µM 98.8% | [8]; at 11.0 µM 99% | [8]; at 33.0 µM 99% | [8]; at 100.0 µM 98% | [9]; [18] 99% | [9]; at 50.0 µM 99% | [10]; at 11.0 µM 99% | [10]; at 33.0 µM 99% | [10]; [18] 99% | [10]; at 50.0 µM 98.8% | [10]; at 100.0 µM 98% | [16]; at 11.0 µM 98% | [16]; at 33.0 µM 99% | [16]; at 100.0 µM 98% | [11]; at 11.0 µM 99% | [11]; at 33.0 µM 99% | [11]; at 100.0 µM 97% | [12]; at 11.0 µM 100% | [12]; at 33.0 µM 100% | [12]; at 100.0 µM 98% | [13]; [18] 99% | [13]; at 50.0 µM 99.3% | [14]; at 11.0 µM 99% | [14]; at 33.0 µM 99% | [14]; at 100.0 µM 98%
inactive: [1]; at 1.2 µM 7% | [1]; at 3.7 µM 39% | [2]; at 1.2 µM -3% | [2]; at 3.7 µM -3% | [3]; at 1.2 µM -4% | [3]; at 3.7 µM -4% | [3]; at 11.0 µM 19% | [4]; at 1.2 µM -3% | [4]; at 3.7 µM 16% | [15]; at 1.2 µM 7% | [15]; at 3.7 µM 50% | [15]; [17] 24% | [5]; at 1.2 µM -2% | [5]; at 3.7 µM 11% | [5]; [17] 0% | [7]; [17] 58% | [8]; at 1.2 µM 7% | [8]; at 3.7 µM 26% | [9]; [17] 21% | [10]; at 1.2 µM -2% | [10]; at 3.7 µM 10% | [10]; [17] -17% | [16]; at 1.2 µM -3% | [16]; at 3.7 µM 6% | [11]; at 1.2 µM 4% | [11]; at 3.7 µM 31% | [12]; at 1.2 µM -2% | [12]; at 3.7 µM 54% | [13]; [17] 64% | [14]; at 1.2 µM 3% | [14]; at 3.7 µM 34%
